# Measured values as given in PubChem BioAssay.
# “And” between values parts separate entries of the source, which are not always exact repeats. Equal entries are not always repeated.
# Assay: survival rescue of mitochondrial mutant cells in low glucose, primary screen, MELAS cybrids, Rieske KO mouse fibroblasts, CellTiter-Glo (AID 1508586);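 further: test concentration not given here; z relative to plate mean and SD of compound and empty wells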
# Conditions: Rieske KO mouse fibroblast survival, CellTiter-Glo 72 h
row,Structure (SMILES),z-score
1,CC(C)(C)c1ccc(C(O)CCCN2CCC(C(O)(c3ccccc3)c3ccccc3)CC2)cc1 (stereo not drawn),1.02 and 1.14
2,O=C(NCC1CCCCN1)c1cc(OCC(F)(F)F)ccc1OCC(F)(F)F (stereo not drawn),0.614 and 0.91
3,O=C(O)COCCN1CCN(C(c2ccccc2)c2ccc(Cl)cc2)CC1 (stereo not drawn),0.813 and 0.142
4,CC(C)c1c(C(=O)Nc2ccccc2)c(-c2ccccc2)c(-c2ccc(F)cc2)n1CC[C@@H](O)C[C@@H](O)CC(=O)O,-0.779
5,Cc1ccc(/C(=C\CN2CCCC2)c2ccccn2)cc1,0.187 and -0.783
6,CC(C)(C)CC(C)(C)c1ccc(OCCOCC[N+](C)(C)Cc2ccccc2)cc1,-0.151 and 1.32
7,Clc1ccccc1CN1CCc2sccc2C1,0.315 and 0.0692
8,C[N+]1(C)CCC(OC(=O)C(O)(c2ccccc2)C2CCCC2)C1 (stereo not drawn),0.684
9,CN1[C@@H]2CC(OC(=O)[C@H](CO)c3ccccc3)C[C@H]1[C@@H]1O[C@@H]12 (stereo partly drawn),-0.839 and -0.133
10,CC(C)(C(=O)O)c1ccc(C(O)CCCN2CCC(C(O)(c3ccccc3)c3ccccc3)CC2)cc1 (stereo not drawn),-0.15 and -0.362
11,CC(C)n1c(/C=C/[C@@H](O)C[C@@H](O)CC(=O)O)c(-c2ccc(F)cc2)c2ccccc21,-0.983
12,CN(C)C(=N)N=C(N)N,0.0508 and -0.797
13,O=C(O)c1cn(C2CC2)c2cc(N3CCNCC3)c(F)cc2c1=O,-3.38 and -1.41
14,COc1ccc(-c2nc3ccc(C4=NNC(=O)CC4C)cc3[nH]2)cc1 (stereo not drawn),0.199
15,O=S(=O)(c1cccc2cnccc12)N1CCCNCC1,-1.52 and 0.0333
16,CS(=O)(=O)c1ccc([C@@H](O)[C@@H](CF)NC(=O)C(Cl)Cl)cc1,-1.14 and -0.231
17,C[C@@H](O[C@H]1OCCN(Cc2n[nH]c(=O)[nH]2)[C@H]1c1ccc(F)cc1)c1cc(C(F)(F)F)cc(C(F)(F)F)c1,2.09 and 0.201
18,NCCCC(O)(P(=O)(O)O)P(=O)(O)O,0.0856 and -0.0862 and 0.207
